Data reported in the supplement of paper PMC11001985.
Unmarked numbers belong to inactive results.

compound: C#CCNC(=O)CCSSCCC(=O)NCCc1ccc(C=O)c(C=O)c1; experiment: lysine labeling ratio R10:1 (500 µM / 50 µM probe), SILAC-ABPP in living cells; higher = lower intrinsic lysine reactivity toward the probe, active = 2 or less; details: HeLa; probe concentrations 500 vs 50 µM
Outline: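 An alkyne-tagged lysine probe with a disulfide linker labelled living HeLa cells in PBS at room temperature at either 50 µM or 500 µM, using SILAC light and heavy cells in forward and reverse label swaps. Lysates were mixed, clicked to biotin-azide, trypsin-digested, enriched on neutravidin, DTT-released, alkylated and measured by LC-MS/MS on a TIMS-TOF Pro. Each lysine's R is the filtered median high-probe/low-probe MS1 peptide ratio, combined as the median over forward and reverse replicates, with 20 as the upper limit.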

Chain of UniProt Q99985 (Q99985 whole entry): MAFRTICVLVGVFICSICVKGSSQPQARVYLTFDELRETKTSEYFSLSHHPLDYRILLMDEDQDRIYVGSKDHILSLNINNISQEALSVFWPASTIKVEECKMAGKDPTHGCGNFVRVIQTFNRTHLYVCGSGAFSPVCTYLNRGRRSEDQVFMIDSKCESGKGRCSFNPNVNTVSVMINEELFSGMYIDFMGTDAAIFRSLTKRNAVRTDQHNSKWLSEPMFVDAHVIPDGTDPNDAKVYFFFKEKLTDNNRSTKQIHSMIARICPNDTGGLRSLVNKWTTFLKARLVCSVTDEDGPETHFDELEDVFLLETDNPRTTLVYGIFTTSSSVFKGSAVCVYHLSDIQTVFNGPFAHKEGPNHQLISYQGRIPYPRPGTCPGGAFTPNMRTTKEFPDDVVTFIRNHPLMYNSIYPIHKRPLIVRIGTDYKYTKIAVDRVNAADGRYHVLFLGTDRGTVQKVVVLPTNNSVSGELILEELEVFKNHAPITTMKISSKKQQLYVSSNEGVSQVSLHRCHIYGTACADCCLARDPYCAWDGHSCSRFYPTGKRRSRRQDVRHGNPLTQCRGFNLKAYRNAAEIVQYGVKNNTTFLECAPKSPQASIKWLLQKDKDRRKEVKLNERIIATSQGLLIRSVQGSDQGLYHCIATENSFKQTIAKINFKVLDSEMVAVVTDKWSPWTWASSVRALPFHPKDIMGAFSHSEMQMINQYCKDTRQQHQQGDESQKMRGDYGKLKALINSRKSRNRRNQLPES
Chain of UniProt P08648 (P08648 whole entry): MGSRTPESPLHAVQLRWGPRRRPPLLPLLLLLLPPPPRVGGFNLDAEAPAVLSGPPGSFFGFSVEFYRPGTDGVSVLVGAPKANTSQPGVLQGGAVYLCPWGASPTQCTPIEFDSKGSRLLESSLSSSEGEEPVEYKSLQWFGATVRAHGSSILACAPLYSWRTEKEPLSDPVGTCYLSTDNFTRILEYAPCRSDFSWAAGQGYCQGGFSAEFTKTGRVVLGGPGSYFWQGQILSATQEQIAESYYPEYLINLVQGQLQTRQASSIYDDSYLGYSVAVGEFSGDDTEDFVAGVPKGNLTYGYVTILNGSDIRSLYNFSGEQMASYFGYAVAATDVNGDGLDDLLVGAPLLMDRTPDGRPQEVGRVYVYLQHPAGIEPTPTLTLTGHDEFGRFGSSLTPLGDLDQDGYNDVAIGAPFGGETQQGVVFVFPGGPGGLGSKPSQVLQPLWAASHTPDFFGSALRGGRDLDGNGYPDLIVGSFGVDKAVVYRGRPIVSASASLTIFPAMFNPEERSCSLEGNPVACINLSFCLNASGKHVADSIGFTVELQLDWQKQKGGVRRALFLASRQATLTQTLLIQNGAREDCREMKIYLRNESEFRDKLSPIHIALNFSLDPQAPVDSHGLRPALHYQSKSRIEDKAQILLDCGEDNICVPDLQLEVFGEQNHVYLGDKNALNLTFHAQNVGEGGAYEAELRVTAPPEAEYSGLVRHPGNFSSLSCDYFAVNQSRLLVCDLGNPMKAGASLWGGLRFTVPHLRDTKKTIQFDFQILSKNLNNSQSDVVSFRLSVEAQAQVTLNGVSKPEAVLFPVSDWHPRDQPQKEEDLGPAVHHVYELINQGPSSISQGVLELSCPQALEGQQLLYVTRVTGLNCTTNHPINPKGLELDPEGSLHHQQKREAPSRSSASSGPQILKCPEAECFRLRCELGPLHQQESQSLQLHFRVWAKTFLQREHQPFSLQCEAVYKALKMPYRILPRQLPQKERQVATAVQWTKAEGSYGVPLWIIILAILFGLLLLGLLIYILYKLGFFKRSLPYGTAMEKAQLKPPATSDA
Chain of UniProt P00387 (P00387 whole entry): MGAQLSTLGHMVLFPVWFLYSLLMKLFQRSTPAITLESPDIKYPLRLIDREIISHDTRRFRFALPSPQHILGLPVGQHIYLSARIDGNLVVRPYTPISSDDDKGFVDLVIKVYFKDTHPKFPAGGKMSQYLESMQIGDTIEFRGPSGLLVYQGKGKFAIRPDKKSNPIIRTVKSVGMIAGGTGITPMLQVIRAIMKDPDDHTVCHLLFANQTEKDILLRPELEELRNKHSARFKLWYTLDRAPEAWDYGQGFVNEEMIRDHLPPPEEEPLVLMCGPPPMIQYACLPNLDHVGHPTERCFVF
Chain of UniProt P54289 (P54289 whole entry): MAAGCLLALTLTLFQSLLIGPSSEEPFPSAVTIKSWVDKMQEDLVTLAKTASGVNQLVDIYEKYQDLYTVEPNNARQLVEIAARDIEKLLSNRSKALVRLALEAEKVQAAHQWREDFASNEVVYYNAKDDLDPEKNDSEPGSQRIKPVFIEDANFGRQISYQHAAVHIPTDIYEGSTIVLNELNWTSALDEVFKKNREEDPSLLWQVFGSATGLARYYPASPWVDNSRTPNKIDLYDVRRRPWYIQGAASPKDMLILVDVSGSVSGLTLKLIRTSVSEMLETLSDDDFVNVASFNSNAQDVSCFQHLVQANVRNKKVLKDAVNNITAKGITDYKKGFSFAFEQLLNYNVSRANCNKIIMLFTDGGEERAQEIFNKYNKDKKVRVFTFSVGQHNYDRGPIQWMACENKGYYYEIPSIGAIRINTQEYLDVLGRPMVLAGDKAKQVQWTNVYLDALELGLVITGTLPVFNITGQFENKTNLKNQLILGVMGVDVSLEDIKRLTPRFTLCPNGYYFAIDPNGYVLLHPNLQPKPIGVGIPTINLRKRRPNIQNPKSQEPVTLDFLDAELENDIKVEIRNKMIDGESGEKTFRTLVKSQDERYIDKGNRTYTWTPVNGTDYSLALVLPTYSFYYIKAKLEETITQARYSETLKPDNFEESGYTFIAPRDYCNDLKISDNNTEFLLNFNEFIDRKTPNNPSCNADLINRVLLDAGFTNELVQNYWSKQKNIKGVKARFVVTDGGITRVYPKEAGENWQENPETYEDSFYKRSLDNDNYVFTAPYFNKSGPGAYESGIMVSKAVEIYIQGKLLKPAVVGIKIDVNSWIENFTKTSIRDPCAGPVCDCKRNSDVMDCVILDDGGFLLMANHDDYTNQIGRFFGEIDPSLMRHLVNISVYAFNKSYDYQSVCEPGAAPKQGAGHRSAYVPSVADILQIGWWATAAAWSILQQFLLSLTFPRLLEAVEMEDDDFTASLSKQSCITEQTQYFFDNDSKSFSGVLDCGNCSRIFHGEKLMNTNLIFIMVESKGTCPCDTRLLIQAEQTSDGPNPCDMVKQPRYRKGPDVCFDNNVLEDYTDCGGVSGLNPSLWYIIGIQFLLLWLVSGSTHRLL
Chain of UniProt Q6PIU2 (Q6PIU2 whole entry): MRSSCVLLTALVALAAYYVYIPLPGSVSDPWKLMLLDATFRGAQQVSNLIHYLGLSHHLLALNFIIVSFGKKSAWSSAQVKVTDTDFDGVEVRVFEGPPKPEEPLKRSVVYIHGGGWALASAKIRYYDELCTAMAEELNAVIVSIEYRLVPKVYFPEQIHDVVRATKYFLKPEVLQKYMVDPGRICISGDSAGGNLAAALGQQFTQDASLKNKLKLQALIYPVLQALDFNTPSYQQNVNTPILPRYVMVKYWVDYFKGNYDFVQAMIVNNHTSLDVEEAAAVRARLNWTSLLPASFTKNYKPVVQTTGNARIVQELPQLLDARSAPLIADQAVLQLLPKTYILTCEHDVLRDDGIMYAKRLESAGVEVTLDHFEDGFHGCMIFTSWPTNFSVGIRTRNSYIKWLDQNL
Chain of UniProt Q02818 (Q02818 whole entry): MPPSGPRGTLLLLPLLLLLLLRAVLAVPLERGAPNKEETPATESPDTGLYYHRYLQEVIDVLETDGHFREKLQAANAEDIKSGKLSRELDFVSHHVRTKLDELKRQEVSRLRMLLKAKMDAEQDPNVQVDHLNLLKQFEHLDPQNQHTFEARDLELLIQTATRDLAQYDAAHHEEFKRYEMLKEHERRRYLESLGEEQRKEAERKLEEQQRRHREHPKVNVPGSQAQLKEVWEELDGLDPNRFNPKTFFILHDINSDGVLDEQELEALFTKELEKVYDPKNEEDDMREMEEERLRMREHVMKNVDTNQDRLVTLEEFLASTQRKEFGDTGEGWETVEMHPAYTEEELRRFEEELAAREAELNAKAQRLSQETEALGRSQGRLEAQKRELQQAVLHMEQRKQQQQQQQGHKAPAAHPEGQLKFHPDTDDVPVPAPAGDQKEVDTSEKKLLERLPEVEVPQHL
Chain of UniProt P04406 (P04406 whole entry, looked up): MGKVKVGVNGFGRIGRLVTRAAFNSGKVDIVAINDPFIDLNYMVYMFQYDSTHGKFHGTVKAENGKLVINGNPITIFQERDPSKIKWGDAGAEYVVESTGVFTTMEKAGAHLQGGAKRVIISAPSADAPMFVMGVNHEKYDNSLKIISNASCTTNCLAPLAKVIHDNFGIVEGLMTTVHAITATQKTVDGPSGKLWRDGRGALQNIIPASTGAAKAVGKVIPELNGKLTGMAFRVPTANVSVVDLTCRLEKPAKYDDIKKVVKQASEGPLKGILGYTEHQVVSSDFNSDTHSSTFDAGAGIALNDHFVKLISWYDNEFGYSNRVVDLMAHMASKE
Chain of UniProt Q9NZN4 (Q9NZN4 whole entry): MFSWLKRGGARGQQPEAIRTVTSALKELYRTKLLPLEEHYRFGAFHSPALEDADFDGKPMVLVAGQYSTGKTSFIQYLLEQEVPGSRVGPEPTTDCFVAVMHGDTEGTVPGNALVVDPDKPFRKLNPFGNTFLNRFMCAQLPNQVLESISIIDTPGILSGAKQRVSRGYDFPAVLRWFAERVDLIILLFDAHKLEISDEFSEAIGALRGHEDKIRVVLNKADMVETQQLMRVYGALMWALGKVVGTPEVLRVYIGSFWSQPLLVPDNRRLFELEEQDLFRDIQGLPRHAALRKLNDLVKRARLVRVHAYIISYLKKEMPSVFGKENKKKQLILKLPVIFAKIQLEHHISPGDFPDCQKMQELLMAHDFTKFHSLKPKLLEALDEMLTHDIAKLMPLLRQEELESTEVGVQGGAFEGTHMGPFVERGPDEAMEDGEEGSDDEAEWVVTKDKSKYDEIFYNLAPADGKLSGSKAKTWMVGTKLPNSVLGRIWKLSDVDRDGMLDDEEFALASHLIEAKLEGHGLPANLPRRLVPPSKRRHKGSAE

Target	lysine labeling ratio R10:1
PDIA4 (lysine site: K366) (UniProt P13667)	1.22 (active)
CCT3 (lysine site: K222) (UniProt P49368)	2.19
LAMC1 (lysine site: K1355) (UniProt P11047)	1.67 (active)
VAPA (lysine site: K188) (UniProt Q9P0L0)	1.99 (active)
AGRN (lysine site: K77) (UniProt O00468)	1.69 (active)
ITGB5 (lysine site: K163) (UniProt P18084)	2.53
SND1 (lysine site: K177) (UniProt Q7KZF4)	0.9 (active)
SEMA3C (lysine site: K724) (UniProt Q99985)	4.97
FAT4 (lysine site: K1251) (UniProt Q6V0I7)	1.62 (active)
HNRNPU (lysine site: K343) (UniProt Q00839)	3.69
ITGA5 (lysine site: K943) (UniProt P08648)	2.54
PCMT1 (lysine site: K125) (UniProt P22061)	1.38 (active)
EZR (lysine site: K143) (UniProt P15311)	2.46
UniProt Q6PIU2 (lysine site: K359)	1.48 (active)
ITGA5 (lysine site: K588) (UniProt P08648)	1.72 (active)
FOLR1 (lysine site: K97) (UniProt P15328)	4.12
NLRX1 (lysine site: K301) (UniProt Q86UT6)	2.38
HSPA4 (lysine site: K686) (UniProt P34932)	8.32
UniProt P62888 (lysine site: K44)	2.17
PA2G4 (lysine site: K376) (UniProt Q9UQ80)	1.5 (active)

Target	lysine labeling ratio R10:1
NUCB1 (lysine site: K183) (UniProt Q02818)	3.16
SEMA3C (lysine site: K106) (UniProt Q99985)	0.653 (active)
EWSR1 (lysine site: K644) (UniProt Q01844)	1.76 (active)
CLSTN1 (lysine site: K322) (UniProt O94985)	0.805 (active)
TPI1 (lysine site: K188) (UniProt P60174)	4.28
HNRNPM (lysine site: K381) (UniProt P52272)	5.22
DDX5 (lysine site: K523) (UniProt P17844)	4.4
FRAS1 (lysine site: K3093) (UniProt Q86XX4)	3.29
SEMA3C (lysine site: K391) (UniProt Q99985)	4.13
DSG2 (lysine site: K430) (UniProt Q14126)	6.01
RPS3 (lysine site: K75) (UniProt P23396)	2.68
CACNA2D1 (lysine site: K649) (UniProt P54289)	10.1
PSMA2 (lysine site: K53) (UniProt P25787)	2.94
CYB5R3 (lysine site: K42) (UniProt P00387)	3.81
GAPDH (lysine site: K334) (UniProt P04406)	5.36
EHD2 (lysine site: K220) (UniProt Q9NZN4)	2.14
CD109 (lysine site: K1018) (UniProt Q6YHK3)	1.99 (active)
FASN (lysine site: K1927) (UniProt P49327)	1.05 (active)
CNP (lysine site: K402) (UniProt P09543)	2.29
ICAM1 (lysine site: K359) (UniProt P05362)	3.71
